Reference: the supplement of paper PMC4466140

Target: AgAbp1
Assay: SPOT peptide array binding signal intensity (averaged, normalized) (arbitrary units (background-subtracted, floor 0; scale differs between SH3 domains)); higher = stronger binding of the SH3 domain to the peptide
Summary of the method: (§1)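 SH3 domains from four yeast species were expressed as GST fusions in E. coli BL21(DE3) and purified on glutathione Sepharose. Each was incubated at 10 μg/ml overnight at 4°C in TBS-based blocking buffer on cellulose membranes bearing synthetic 15-mer peptides, in which serines replaced cysteines. Bound protein was detected with anti-GST antibody, an HRP anti-mouse secondary and luminol, then imaged and quantified with Genespotter. The binding signal is the normalized, background-subtracted spot intensity averaged over replicates, in arbitrary units that are not the same from one domain to another.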

Row | Binder | SPOT peptide array binding signal intensity
1 | GKFIPSRPAPKPPSS | 978

Target: AgBbc1
Assay: as above
Summary of the method: as §1

Row | Binder | SPOT peptide array binding signal intensity
2 | GKFIPSRPAPKPPSS | 1050

Target: AgBem1-D1
Assay: as above
Summary of the method: as §1

Row | Binder | SPOT peptide array binding signal intensity
3 | GKFIPSRPAPKPPSS | 328

Target: AgBzz1-D1
Assay: as above
Summary of the method: as §1

Row | Binder | SPOT peptide array binding signal intensity
4 | GKFIPSRPAPKPPSS | 46

Target: AgBzz1-D2
Assay: as above
Summary of the method: as §1

Row | Binder | SPOT peptide array binding signal intensity
5 | GKFIPSRPAPKPPSS | 37

Target: AgCyk3
Assay: as above
Summary of the method: as §1

Row | Binder | SPOT peptide array binding signal intensity
6 | GKFIPSRPAPKPPSS | 2

Target: AgFus1
Assay: as above
Summary of the method: as §1

Row | Binder | SPOT peptide array binding signal intensity
7 | GKFIPSRPAPKPPSS | ≤ 0

Target: AgHof1
Assay: as above
Summary of the method: as §1

Row | Binder | SPOT peptide array binding signal intensity
8 | GKFIPSRPAPKPPSS | 51.8

Target: AgHse1
Assay: as above
Summary of the method: as §1

Row | Binder | SPOT peptide array binding signal intensity
9 | GKFIPSRPAPKPPSS | 8

Target: AgLsb1
Assay: as above
Summary of the method: as §1

Row | Binder | SPOT peptide array binding signal intensity
10 | GKFIPSRPAPKPPSS | 218

Target: AgLsb4
Assay: as above
Summary of the method: as §1

Row | Binder | SPOT peptide array binding signal intensity
11 | GKFIPSRPAPKPPSS | 19

Target: AgMyo5
Assay: as above
Summary of the method: as §1

Row | Binder | SPOT peptide array binding signal intensity
12 | GKFIPSRPAPKPPSS | 1850

Target: AgNbp2
Assay: as above
Summary of the method: as §1

Row | Binder | SPOT peptide array binding signal intensity
13 | GKFIPSRPAPKPPSS | 4160

Target: AgRvs167
Assay: as above
Summary of the method: as §1

Row | Binder | SPOT peptide array binding signal intensity
14 | GKFIPSRPAPKPPSS | 2.83

Target: AgSho1
Assay: as above
Summary of the method: as §1

Row | Binder | SPOT peptide array binding signal intensity
15 | GKFIPSRPAPKPPSS | 17

Target: AgSla1-D1-D2
Assay: as above
Summary of the method: as §1

Row | Binder | SPOT peptide array binding signal intensity
16 | GKFIPSRPAPKPPSS | 35

Target: AgSla1-D3
Assay: as above
Summary of the method: as §1

Row | Binder | SPOT peptide array binding signal intensity
17 | GKFIPSRPAPKPPSS | 9.25

Target: CaAbp1-D1
Assay: as above
Summary of the method: as §1

Row | Binder | SPOT peptide array binding signal intensity
18 | GKFIPSRPAPKPPSS | 922

Target: CaAbp1-D2
Assay: as above
Summary of the method: as §1

Row | Binder | SPOT peptide array binding signal intensity
19 | GKFIPSRPAPKPPSS | 764

Target: CaBbc1
Assay: as above
Summary of the method: as §1

Row | Binder | SPOT peptide array binding signal intensity
20 | GKFIPSRPAPKPPSS | 1370

Target: CaBem1-D1
Assay: as above
Summary of the method: as §1

Row | Binder | SPOT peptide array binding signal intensity
21 | GKFIPSRPAPKPPSS | 2020

Target: CaBzz1-D1
Assay: as above
Summary of the method: as §1

Row | Binder | SPOT peptide array binding signal intensity
22 | GKFIPSRPAPKPPSS | 1860

Target: CaBzz1-D2
Assay: as above
Summary of the method: as §1

Row | Binder | SPOT peptide array binding signal intensity
23 | GKFIPSRPAPKPPSS | 808

Target: CaCyk3
Assay: as above
Summary of the method: as §1

Row | Binder | SPOT peptide array binding signal intensity
24 | GKFIPSRPAPKPPSS | 88.5

Target: CaFus1
Assay: as above
Summary of the method: as §1

Row | Binder | SPOT peptide array binding signal intensity
25 | GKFIPSRPAPKPPSS | 54.5

Target: CaHof1
Assay: as above
Summary of the method: as §1

Row | Binder | SPOT peptide array binding signal intensity
26 | GKFIPSRPAPKPPSS | 0.5

Target: CaHse1
Assay: as above
Summary of the method: as §1

Row | Binder | SPOT peptide array binding signal intensity
27 | GKFIPSRPAPKPPSS | ≤ 0

Target: CaLsb1
Assay: as above
Summary of the method: as §1

Row | Binder | SPOT peptide array binding signal intensity
28 | GKFIPSRPAPKPPSS | ≤ 0

Target: CaLsb4
Assay: as above
Summary of the method: as §1

Row | Binder | SPOT peptide array binding signal intensity
29 | GKFIPSRPAPKPPSS | 53

Target: CaMyo5
Assay: as above
Summary of the method: as §1

Row | Binder | SPOT peptide array binding signal intensity
30 | GKFIPSRPAPKPPSS | 24

Target: CaNbp2
Assay: as above
Summary of the method: as §1

Row | Binder | SPOT peptide array binding signal intensity
31 | GKFIPSRPAPKPPSS | 3600

Target: CaRvs167
Assay: as above
Summary of the method: as §1

Row | Binder | SPOT peptide array binding signal intensity
32 | GKFIPSRPAPKPPSS | 26.2

Target: CaRvs167-3
Assay: as above
Summary of the method: as §1

Row | Binder | SPOT peptide array binding signal intensity
33 | GKFIPSRPAPKPPSS | 3.25

Target: CaSho1
Assay: as above
Summary of the method: as §1

Row | Binder | SPOT peptide array binding signal intensity
34 | GKFIPSRPAPKPPSS | 36

Target: CaSla1-D1-D2
Assay: as above
Summary of the method: as §1

Row | Binder | SPOT peptide array binding signal intensity
35 | GKFIPSRPAPKPPSS | 684

Target: CaSla1-D3
Assay: as above
Summary of the method: as §1

Row | Binder | SPOT peptide array binding signal intensity
36 | GKFIPSRPAPKPPSS | 14.5

Target: ScAbp1
Assay: as above
Summary of the method: as §1

Row | Binder | SPOT peptide array binding signal intensity
37 | GKFIPSRPAPKPPSS | 127

Target: ScBbc1
Assay: as above
Summary of the method: as §1

Row | Binder | SPOT peptide array binding signal intensity
38 | GKFIPSRPAPKPPSS | 552

Target: ScBem1-D1
Assay: as above
Summary of the method: as §1

Row | Binder | SPOT peptide array binding signal intensity
39 | GKFIPSRPAPKPPSS | 1

Target: ScBzz1-D1
Assay: as above
Summary of the method: as §1

Row | Binder | SPOT peptide array binding signal intensity
40 | GKFIPSRPAPKPPSS | 39

Target: ScBzz1-D2
Assay: as above
Summary of the method: as §1

Row | Binder | SPOT peptide array binding signal intensity
41 | GKFIPSRPAPKPPSS | 25

Target: ScCyk3
Assay: as above
Summary of the method: as §1

Row | Binder | SPOT peptide array binding signal intensity
42 | GKFIPSRPAPKPPSS | 2

Target: ScFus1
Assay: as above
Summary of the method: as §1

Row | Binder | SPOT peptide array binding signal intensity
43 | GKFIPSRPAPKPPSS | ≤ 0

Target: ScHof1
Assay: as above
Summary of the method: as §1

Row | Binder | SPOT peptide array binding signal intensity
44 | GKFIPSRPAPKPPSS | 8.25

Target: ScHse1
Assay: as above
Summary of the method: as §1

Row | Binder | SPOT peptide array binding signal intensity
45 | GKFIPSRPAPKPPSS | 74

Target: ScLsb1
Assay: as above
Summary of the method: as §1

Row | Binder | SPOT peptide array binding signal intensity
46 | GKFIPSRPAPKPPSS | 175

Target: ScLsb2
Assay: as above
Summary of the method: as §1

Row | Binder | SPOT peptide array binding signal intensity
47 | GKFIPSRPAPKPPSS | 161

Target: ScLsb3
Assay: as above
Summary of the method: as §1

Row | Binder | SPOT peptide array binding signal intensity
48 | GKFIPSRPAPKPPSS | 508

Target: ScLsb4
Assay: as above
Summary of the method: as §1

Row | Binder | SPOT peptide array binding signal intensity
49 | GKFIPSRPAPKPPSS | 13.5

Target: ScMyo3
Assay: as above
Summary of the method: as §1

Row | Binder | SPOT peptide array binding signal intensity
50 | GKFIPSRPAPKPPSS | 3530

Target: ScMyo5
Assay: as above
Summary of the method: as §1

Row | Binder | SPOT peptide array binding signal intensity
51 | GKFIPSRPAPKPPSS | 3480

Target: ScNbp2
Assay: as above
Summary of the method: as §1

Row | Binder | SPOT peptide array binding signal intensity
52 | GKFIPSRPAPKPPSS | 5410

Target: ScPex13
Assay: as above
Summary of the method: as §1

Row | Binder | SPOT peptide array binding signal intensity
53 | GKFIPSRPAPKPPSS | 1460

Target: ScRvs167
Assay: as above
Summary of the method: as §1

Row | Binder | SPOT peptide array binding signal intensity
54 | GKFIPSRPAPKPPSS | 274

Target: ScSho1
Assay: as above
Summary of the method: as §1

Row | Binder | SPOT peptide array binding signal intensity
55 | GKFIPSRPAPKPPSS | 66.5

Target: ScSla1-D1-D2
Assay: as above
Summary of the method: as §1

Row | Binder | SPOT peptide array binding signal intensity
56 | GKFIPSRPAPKPPSS | 652

Target: ScSla1-D3
Assay: as above
Summary of the method: as §1

Row | Binder | SPOT peptide array binding signal intensity
57 | GKFIPSRPAPKPPSS | 156

Target: SpAbp1-D1
Assay: as above
Summary of the method: as §1

Row | Binder | SPOT peptide array binding signal intensity
58 | GKFIPSRPAPKPPSS | 187

Target: SpBbc1
Assay: as above
Summary of the method: as §1

Row | Binder | SPOT peptide array binding signal intensity
59 | GKFIPSRPAPKPPSS | 46.5

Target: SpBzz1-D1
Assay: as above
Summary of the method: as §1

Row | Binder | SPOT peptide array binding signal intensity
60 | GKFIPSRPAPKPPSS | 735

Target: SpBzz1-D2
Assay: as above
Summary of the method: as §1

Row | Binder | SPOT peptide array binding signal intensity
61 | GKFIPSRPAPKPPSS | 9.5

Target: SpCyk3
Assay: as above
Summary of the method: as §1

Row | Binder | SPOT peptide array binding signal intensity
62 | GKFIPSRPAPKPPSS | 5

Target: SpHof1
Assay: as above
Summary of the method: as §1

Row | Binder | SPOT peptide array binding signal intensity
63 | GKFIPSRPAPKPPSS | 77.5

Target: SpHof1-2
Assay: as above
Summary of the method: as §1

Row | Binder | SPOT peptide array binding signal intensity
64 | GKFIPSRPAPKPPSS | 33

Target: SpHof1-3
Assay: as above
Summary of the method: as §1

Row | Binder | SPOT peptide array binding signal intensity
65 | GKFIPSRPAPKPPSS | 94.8

Target: SpHse1
Assay: as above
Summary of the method: as §1

Row | Binder | SPOT peptide array binding signal intensity
66 | GKFIPSRPAPKPPSS | 180

Target: SpLsb1
Assay: as above
Summary of the method: as §1

Row | Binder | SPOT peptide array binding signal intensity
67 | GKFIPSRPAPKPPSS | 98.8

Target: SpLsb4
Assay: as above
Summary of the method: as §1

Row | Binder | SPOT peptide array binding signal intensity
68 | GKFIPSRPAPKPPSS | 600

Target: SpMyo1
Assay: as above
Summary of the method: as §1

Row | Binder | SPOT peptide array binding signal intensity
69 | GKFIPSRPAPKPPSS | 2900

Target: SpNbp2
Assay: as above
Summary of the method: as §1

Row | Binder | SPOT peptide array binding signal intensity
70 | GKFIPSRPAPKPPSS | 850

Target: SpPex13
Assay: as above
Summary of the method: as §1

Row | Binder | SPOT peptide array binding signal intensity
71 | GKFIPSRPAPKPPSS | 22

Target: SpRvs167
Assay: as above
Summary of the method: as §1

Row | Binder | SPOT peptide array binding signal intensity
72 | GKFIPSRPAPKPPSS | 90

Target: SpSla1-D1-D2
Assay: as above
Summary of the method: as §1

Row | Binder | SPOT peptide array binding signal intensity
73 | GKFIPSRPAPKPPSS | ≤ 0

Target: SpSla1-D3
Assay: as above
Summary of the method: as §1

Row | Binder | SPOT peptide array binding signal intensity
74 | GKFIPSRPAPKPPSS | 3.5
